Compounds with a hit are over-represented: about 1.7% of the library has one in this group of screens.
FGF22 binding = binders of human FGF22 protein, primary screen, FGF22 synaptogenesis inhibitor project, biophysical, thermal shift, single point; Fibroblast growth factor 22 (Homo sapiens), Q9HCT0; recombinant FGF22 thermal shift, SYPRO orange fluorescence; percent of sucrose octasulfate shift, DMSO zero; activity (Tm shift, normalised), % at 9.99 µM; 340,000 compounds, 1.5% hits; AID 651658, 2012;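 active = mean Tm shift, scaled 0 neutral to 100 positive control, at about 1.3% or above, every replicate too, limit read from the data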
Target sequence (Q9HCT0 whole entry, looked up): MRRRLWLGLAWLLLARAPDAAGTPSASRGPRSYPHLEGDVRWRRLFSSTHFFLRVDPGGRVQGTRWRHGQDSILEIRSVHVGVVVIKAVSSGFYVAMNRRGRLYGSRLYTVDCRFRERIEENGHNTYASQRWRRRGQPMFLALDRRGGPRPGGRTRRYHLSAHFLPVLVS
Vif imaging = HIV Vif self-association inhibitors, primary screen, imaging, HEK293T, single point | inhibition, % at 7.49 µM | AID 602346, 2012 | HEK293T cells, Vif self-association by quenched fluorescence, 24 h | 340,000 compounds, 0.35% hits; in the data active = inhibition above about 50%, passing the limit was not always enough
CFTR F508del cor = F508del CFTR correction, initial screen, CFBE line, single point; AID 720511, 2013; CFBE cells, YFP halide quenching; stimulated with forskolin plus potentiator P3; % fluorescence drop versus neutral controls; 350,000 compounds, 0.36% hits; activity (quench increase), % at 7.58 µM;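 active = mean added fluorescence quench of at least 8% versus neutral control, with both replicates also reaching 8%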;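 also: cells transiently co-express mutant CFTR-F508del with the halide-sensitive YFP; corrector assay measuring rescue of mutant channel to the surface after 24 h compound exposure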
Active calls of the source: *.

Screening C[C@@H]1CN([C@H](C)CO)C(=O)c2cc(C#Cc3ccncc3)cnc2O[C@H]1CN(C)S(=O)(=O)c1ccccc1F returned FGF22 binding 0 and CFTR F508del cor 0.
For CC(C)CN1C(=O)c2ccc(C(=O)Nc3ccccc3C(=O)O)cc2C1=O the results were FGF22 binding 0, Vif imaging -1 and CFTR F508del cor -4.
`COc1cc(C(=O)N/N=C(\C)c2ccccn2)cc(OC)c1OC` gave FGF22 binding 1, Vif imaging 0 and CFTR F508del cor 1.
For CO[C@@H]1CN(C)C(=O)c2ccc(NS(=O)(=O)c3ccccc3)cc2OC[C@@H](C)NC[C@@H]1C the results were FGF22 binding 0 and CFTR F508del cor 0.
For CC(C)CNC(=S)NC1CCCC1 the results were Vif imaging 63*.
For CN(C)CCNC(=S)Nc1ccccc1Cl the results were FGF22 binding 0, Vif imaging 65* and CFTR F508del cor 1.
`CCOC(=O)c1sc(NC(=O)C2CCC2)cc1C` gave FGF22 binding 43*, Vif imaging -6 and CFTR F508del cor 2.
COc1ccc(CCNc2nnc(Sc3nnnn3-c3ccccc3)s2)cc1OC was read as Vif imaging 139*.
`CCCC#Cc1ccc2c(c1)O[C@H](CN(C)C(=O)C1CCCCC1)[C@@H](C)CN([C@@H](C)CO)S2(=O)=O` gave CFTR F508del cor 1.
For CCOc1ccc(NC(=O)Nc2cccc(C(=O)O)c2)cc1 the results were FGF22 binding 0, Vif imaging 7 and CFTR F508del cor 2.
For O=C(Nc1ccccc1F)N[C@@H]1CC[C@H](CCNS(=O)(=O)c2ccc(F)cc2)O[C@@H]1CO the results were FGF22 binding 0 and CFTR F508del cor 2.
Screening O=C(Nc1ccccc1)[C@@H]1[C@@H](CO)[C@@H]2Cn3c(ccc(C4=CCCCC4)c3=O)[C@@H]2N1Cc1ccccn1 returned FGF22 binding 0 and CFTR F508del cor 4.
For Cc1c(NC(=O)CN2CCC(C(N)=O)CC2)cccc1[N+](=O)[O-] the results were FGF22 binding 43*, Vif imaging -1 and CFTR F508del cor -1.
For O=C(COC(=O)c1cccc(S(=O)(=O)N2CCc3ccccc32)c1)NCc1ccco1 the results were FGF22 binding 44*, Vif imaging -1 and CFTR F508del cor -1.
Screening O=C(CCCCC(=O)OC1CCCCC1)OC1CCCCC1 returned FGF22 binding 43*, Vif imaging 9 and CFTR F508del cor 2.
Screening O=C(Cc1ccccn1)NCC[C@@H]1CC[C@@H](NC(=O)Nc2ccc(C(F)(F)F)cc2)[C@H](CO)O1 returned FGF22 binding 0 and CFTR F508del cor 0.
`O=C(O)[C@H](Cc1ccccc1)N1C(=O)c2c(Cl)c(Cl)c(Cl)c(Cl)c2C1=O` gave FGF22 binding 5.8*, Vif imaging -1 and CFTR F508del cor 0.
For COc1ccc(CNC(=O)CN2CCN(S(=O)(=O)c3cccs3)CC2)cc1OC the results were FGF22 binding 43*, Vif imaging 1 and CFTR F508del cor -1.
For C[C@H](CO)N1C[C@H](C)[C@@H](CN(C)C(=O)Nc2ccc(F)cc2)Oc2ccc(NC(=O)Nc3ccccc3)cc2CC1=O the results were FGF22 binding 0 and CFTR F508del cor -2.
For Cc1cccc(C)c1N=Cc1c(C(F)(F)F)[nH][nH]c1=O the results were FGF22 binding 43*, Vif imaging -11 and CFTR F508del cor -4.
For CC(C)C(=O)Nc1ccc2c(c1)C(=O)N(C)[C@@H]1CC[C@H](CC(=O)Nc3ccccc3)O[C@@H]1CO2 the results were FGF22 binding 0 and CFTR F508del cor 0.
For NC(=O)c1ccsc1NC(=O)CSc1nnc(Nc2ccccc2)s1 the results were FGF22 binding 1.5*, Vif imaging -13 and CFTR F508del cor -3.
`CCN(Cc1cnn(C)c1)C(=O)c1ccc(OC2CCN(S(=O)(=O)N(C)C)CC2)cc1` gave FGF22 binding 44*, Vif imaging -4 and CFTR F508del cor 1.
For CC(c1ccccc1)n1c(SCC(=O)N2CC(=O)Nc3ccccc32)nc2ccccc2c1=O (configuration not stated) the results were Vif imaging -9.
`Cc1ccc(S(=O)(=O)N(C)C[C@@H]2OCCCC[C@H](C)Oc3ccc(NC(=O)NC(C)C)cc3C(=O)N([C@@H](C)CO)C[C@H]2C)cc1` gave CFTR F508del cor 1.
`C[C@H](CO)N1C[C@H](C)[C@H](CN(C)C)Oc2ccc(NS(=O)(=O)c3cn(C)cn3)cc2C1=O` gave FGF22 binding 0 and CFTR F508del cor 0.
`Cc1ccc([C@@H]2CC=C(C(=O)O)[C@H](c3ccc(Cl)cc3)N2S(=O)(=O)c2ccc(C)cc2)cc1` gave FGF22 binding 1, Vif imaging -10 and CFTR F508del cor 1.
Screening C[C@@H]1CN([C@@H](C)CO)C(=O)c2c(c3ccccc3n2C)-c2ccccc2CO[C@@H]1CN(C)C(=O)Nc1cccc(F)c1 returned FGF22 binding 0 and CFTR F508del cor -1.
`CN(C)S(=O)(=O)c1ccc(N=Cc2c(C(F)(F)F)[nH][nH]c2=O)cc1` gave FGF22 binding 44*, Vif imaging -25 and CFTR F508del cor -2.
Screening Cc1ccc(-n2nc3c(=O)n(CC(=O)NCCc4cccs4)nc(C)c3c2C)cc1 returned FGF22 binding 0, Vif imaging 1 and CFTR F508del cor 2.
`C=CCC(=O)NC1CC(C)(C)Cc2c1cnn2-c1ccccc1C` (configuration not stated) gave FGF22 binding 0, Vif imaging -3 and CFTR F508del cor -1.
For C[C@@H]1CN([C@H](C)CO)C(=O)c2ccccc2-c2ccccc2CO[C@@H]1CN(C)Cc1cccc(C(=O)O)c1 the results were FGF22 binding 0 and CFTR F508del cor 3.
O=C(Nc1ccc(F)cc1)N[C@@H]1CC[C@H](CCNS(=O)(=O)c2ccccc2F)O[C@@H]1CO was read as FGF22 binding 0 and CFTR F508del cor 0.
`CC(=O)N1CCc2c(sc(NC(=O)c3ccc(S(=O)(=O)N(C)C)cc3)c2C#N)C1` gave FGF22 binding 1, Vif imaging 6 and CFTR F508del cor 0.
O=C(CCCc1ccccc1)NC1CCSC1=O (configuration not stated) was read as Vif imaging 10 and CFTR F508del cor 0.
Screening COc1ccc(C)cc1NC(=O)C(OC(=O)c1ccc(Cl)c(S(=O)(=O)N(C)c2ccccc2)c1)c1ccccc1 (configuration not stated) returned FGF22 binding 0, Vif imaging -6 and CFTR F508del cor 9.2*.
`C[C@@H]1CN([C@H](C)CO)S(=O)(=O)c2ccc(C#C[C@@H](C)O)cc2O[C@H]1CN(C)C(=O)C1CC1` gave FGF22 binding 0 and CFTR F508del cor 2.
For COc1ccccc1Nc1c2c(nc3ccccc13)CCC2 the results were FGF22 binding 0, Vif imaging 1 and CFTR F508del cor 9.8*.
Screening Cc1c(O)nc(SCC(=O)Nc2ccc3c4c(cccc24)CC3)n(-c2ccccc2)c1=O returned Vif imaging -1.
`CCCN1[C@@H]2Cn3c(ccc(C4=CCCCC4)c3=O)[C@H]1[C@@H](C(=O)N1CCOCC1)[C@@H]2CO` gave FGF22 binding 0 and CFTR F508del cor 0.
`CNC[C@H]1OCCCC[C@@H](C)Oc2ccc(NC(=O)Nc3cccc4ccccc34)cc2C(=O)N([C@@H](C)CO)C[C@H]1C` gave FGF22 binding 0 and CFTR F508del cor -1.

High-throughput results from PubChem.
